The values that follow come from PubChem BioAssay.

The nature of experiment [1]: binders of probe aFSTL3 on microarray, primary screen, stem cell growth factor project, biochemical, small-molecule microarray, fluorescence 635/667 (AID 1064).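 Further: measures binding of the biotinylated anti-FSTL3 antibody to printed compounds.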 To be noted: higher = more signal.
Experiment [2] can be described thus: binders from COS7 lysate, DM2A8 probe, primary screen, torsin A project, cell lysate, small-molecule microarray, fluorescence 635/667 (AID 1065). To be noted: higher = more signal, COS7 lysate expressing mutant human TOR1A.
A short description of experiment [3]: binders of probe aFGF2 on microarray, primary screen, stem cell growth factor project, biochemical, small-molecule microarray, fluorescence 635/667 (AID 1067).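 Further: measures binding of biotinylated aFGF2 protein to printed compounds on slides; z-score merges feature fluorescence and signal-to-noise across triplicate slides.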 As to conditions: higher = more signal.
Experiment [4] can be described thus: binders of probe aFGF10 on microarray, primary screen, stem cell growth factor project, biochemical, small-molecule microarray, fluorescence 635/667 (AID 1071).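 Further: score merges 667 nm spot intensity and signal to noise from triplicate slides.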 As to conditions: higher = more signal.
The target in experiment [5] is Neurogenic locus notch homolog protein 2 (Homo sapiens) (UniProt Q04721). Kind of experiment: Notch2 binders on small-molecule microarrays, primary screen, biochemical, small-molecule microarray, 635 nm fluorescence, stem cell growth factors (AID 1073). To be noted: Notch2 binding, higher = more signal.
The target of experiment [6] is Pro-neuregulin-1, membrane-bound isoform (Homo sapiens) (UniProt Q02297). Kind of experiment: NRG1 binders on small-molecule microarrays, primary screen, psychiatric disease protein project, biochemical, small-molecule microarray, fluorescence 635/667 (AID 1075).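 Further: score combines 667 nm spot fluorescence with signal to noise.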 As to conditions: NRG1 binding, 635 nm fluorescence, higher = more signal.
For experiment [7], the system named is Neuregulin-1 EGF-like domain. As to the kind of experiment: binders of neuregulin-1 EGF-like domain, primary screen, biochemical, small-molecule microarray, 635 nm fluorescence (AID 1081).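 Further: binding of the protein to compounds printed on small-molecule microarray slides.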 As to conditions: small-molecule microarray binding, higher = more signal.
A short description of experiment [8]: FRG1 promoter luciferase signal modulators, primary screen, FRG1 inhibition for FSHD, cell-based, C2C12 myotubes, firefly/Renilla luciferase, luminescence (AID 1084). To be noted: higher = more signal, called active from +8 up or from −8 down.
Experiment [9] is described as follows: binders of probe aFST on microarray, primary screen, stem cell growth factor project, biochemical, small-molecule microarray, fluorescence 635/667 (AID 1086).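 Further: score merges 667 nm fluorescence with signal-to-noise of each printed compound spot.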 As to conditions: higher = more signal.
Experiment [10] can be described thus: binders of probe aHhip on microarray, primary screen, stem cell growth factor project, biochemical, small-molecule microarray, fluorescence 635/667 (AID 1087).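 Further: score merges spot fluorescence at 667nm with spot signal to noise ratio.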 As to conditions: higher = more signal.
Experiment [11] has as its system PRMT1 (protein arginine N-methyltransferase 1). As to the kind of experiment: PRMT1 binders on small-molecule microarrays, primary screen, biochemical, small-molecule microarray, 635 nm fluorescence (AID 1088).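 Further: binding of Prmt1 protein to compounds spotted on small-molecule microarray slides.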 As to conditions: small-molecule microarray binding, higher = more signal.
The nature of experiment [12]: yeast growth modulation, basal conditions, primary screen, YJM789 clinical isolate, OD600, 24 h (AID 1089).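 Further: growth of clinical yeast isolate S. cerevisiae YJM 789 seeded 1000 cells per well; test concentration not given here.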 To be noted: S. cerevisiae YJM789 growth, higher = more signal, called active from +8 up or from −8 down.
A short description of experiment [13]: fission yeast growth modulation, primary screen, strain 972, OD600, 24 h, no modulator (AID 1090).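 Further: basal condition with compound alone and no growth modifier present; test concentration not given here.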 As to conditions: S. pombe 972 growth, higher = more signal, called active from +8 up or from −8 down.
A short description of experiment [14]: S. cerevisiae growth modulation with rapamycin, primary screen, strain BY4716, OD600, 96 h (AID 1091). Further: test concentration not given here. To be noted: higher = more signal, called active from +8 up or from −8 down.
In experiment [15] the target is Torsin-1A-interacting protein 2 (Homo sapiens) (UniProt Q8NFQ8). As to the kind of experiment: LULL1 binders on small-molecule microarray, primary screen, cell lysate, human LULL1 lysate, 635/667 nm fluorescence (AID 1092).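 Further: probe is lysate of COS7 cells overexpressing human LULL1; score merges per-feature 667 nm fluorescence with signal-to-noise.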 To be noted: hLULL1 lysate binding, 635 nm fluorescence, higher = more signal.
Experiment [16] in a line: E. coli growth modulation, two-sided OD650, primary screen, E. coli filamentation project, strain DRC41, 24 h (AID 1093).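 Further: MC1000 strain lacking acrAB efflux and sulA so SOS filamentation is blocked; test concentration not given here.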 To be noted: OD650, 24 h, higher = more signal, called active from +8 up or from −8 down.
The nature of experiment [17]: small-molecule microarray binders of probe aLefty2, primary screen, biochemical, biotinylated probe, 635/667 nm fluorescence (AID 1094).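 Further: score merges spot fluorescence near 667 nm with spot signal-to-noise ratio.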 As to conditions: higher = more signal.
For experiment [18], the system named is Noggin (protein binding on small-molecule microarray). Kind of experiment: Noggin binders on small-molecule microarray, primary screen, biochemical, 635/667 nm fluorescence (AID 1095).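 Further: score merges 667 nm feature fluorescence with signal to noise over triplicate slides.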 As to conditions: 635 nm fluorescence, higher = more signal.
The target of experiment [19] is Neurogenic locus notch homolog protein 3 (Homo sapiens) (UniProt Q9UM47). Kind of experiment: NOTCH3 binders on small-molecule microarray, primary screen, biochemical, 635/667 nm fluorescence (AID 1096). As to conditions: NOTCH3 binding, 635 nm fluorescence, higher = more signal.
Experiment [20] is described as follows: small-molecule microarray binders of probe aEGFR, primary screen, biochemical, biotinylated probe, 635/667 nm fluorescence (AID 1097).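 Further: probe is a biotinylated anti-EGFR antibody binding compounds printed on slides; score combines fluorescence near 667 nm and signal to noise of each spot.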 To be noted: higher = more signal.

Structures are written as SMILES. Where “and” joins values, the source holds several entries; their conditions need not be identical. Identical values can stand only once. Where a structure was tested more than once in an assay, its records may differ in their call. Calls of active or inactive are those of the source.

Chain of Neurogenic locus notch homolog protein 3 (Homo sapiens) (Q9UM47 whole entry, looked up): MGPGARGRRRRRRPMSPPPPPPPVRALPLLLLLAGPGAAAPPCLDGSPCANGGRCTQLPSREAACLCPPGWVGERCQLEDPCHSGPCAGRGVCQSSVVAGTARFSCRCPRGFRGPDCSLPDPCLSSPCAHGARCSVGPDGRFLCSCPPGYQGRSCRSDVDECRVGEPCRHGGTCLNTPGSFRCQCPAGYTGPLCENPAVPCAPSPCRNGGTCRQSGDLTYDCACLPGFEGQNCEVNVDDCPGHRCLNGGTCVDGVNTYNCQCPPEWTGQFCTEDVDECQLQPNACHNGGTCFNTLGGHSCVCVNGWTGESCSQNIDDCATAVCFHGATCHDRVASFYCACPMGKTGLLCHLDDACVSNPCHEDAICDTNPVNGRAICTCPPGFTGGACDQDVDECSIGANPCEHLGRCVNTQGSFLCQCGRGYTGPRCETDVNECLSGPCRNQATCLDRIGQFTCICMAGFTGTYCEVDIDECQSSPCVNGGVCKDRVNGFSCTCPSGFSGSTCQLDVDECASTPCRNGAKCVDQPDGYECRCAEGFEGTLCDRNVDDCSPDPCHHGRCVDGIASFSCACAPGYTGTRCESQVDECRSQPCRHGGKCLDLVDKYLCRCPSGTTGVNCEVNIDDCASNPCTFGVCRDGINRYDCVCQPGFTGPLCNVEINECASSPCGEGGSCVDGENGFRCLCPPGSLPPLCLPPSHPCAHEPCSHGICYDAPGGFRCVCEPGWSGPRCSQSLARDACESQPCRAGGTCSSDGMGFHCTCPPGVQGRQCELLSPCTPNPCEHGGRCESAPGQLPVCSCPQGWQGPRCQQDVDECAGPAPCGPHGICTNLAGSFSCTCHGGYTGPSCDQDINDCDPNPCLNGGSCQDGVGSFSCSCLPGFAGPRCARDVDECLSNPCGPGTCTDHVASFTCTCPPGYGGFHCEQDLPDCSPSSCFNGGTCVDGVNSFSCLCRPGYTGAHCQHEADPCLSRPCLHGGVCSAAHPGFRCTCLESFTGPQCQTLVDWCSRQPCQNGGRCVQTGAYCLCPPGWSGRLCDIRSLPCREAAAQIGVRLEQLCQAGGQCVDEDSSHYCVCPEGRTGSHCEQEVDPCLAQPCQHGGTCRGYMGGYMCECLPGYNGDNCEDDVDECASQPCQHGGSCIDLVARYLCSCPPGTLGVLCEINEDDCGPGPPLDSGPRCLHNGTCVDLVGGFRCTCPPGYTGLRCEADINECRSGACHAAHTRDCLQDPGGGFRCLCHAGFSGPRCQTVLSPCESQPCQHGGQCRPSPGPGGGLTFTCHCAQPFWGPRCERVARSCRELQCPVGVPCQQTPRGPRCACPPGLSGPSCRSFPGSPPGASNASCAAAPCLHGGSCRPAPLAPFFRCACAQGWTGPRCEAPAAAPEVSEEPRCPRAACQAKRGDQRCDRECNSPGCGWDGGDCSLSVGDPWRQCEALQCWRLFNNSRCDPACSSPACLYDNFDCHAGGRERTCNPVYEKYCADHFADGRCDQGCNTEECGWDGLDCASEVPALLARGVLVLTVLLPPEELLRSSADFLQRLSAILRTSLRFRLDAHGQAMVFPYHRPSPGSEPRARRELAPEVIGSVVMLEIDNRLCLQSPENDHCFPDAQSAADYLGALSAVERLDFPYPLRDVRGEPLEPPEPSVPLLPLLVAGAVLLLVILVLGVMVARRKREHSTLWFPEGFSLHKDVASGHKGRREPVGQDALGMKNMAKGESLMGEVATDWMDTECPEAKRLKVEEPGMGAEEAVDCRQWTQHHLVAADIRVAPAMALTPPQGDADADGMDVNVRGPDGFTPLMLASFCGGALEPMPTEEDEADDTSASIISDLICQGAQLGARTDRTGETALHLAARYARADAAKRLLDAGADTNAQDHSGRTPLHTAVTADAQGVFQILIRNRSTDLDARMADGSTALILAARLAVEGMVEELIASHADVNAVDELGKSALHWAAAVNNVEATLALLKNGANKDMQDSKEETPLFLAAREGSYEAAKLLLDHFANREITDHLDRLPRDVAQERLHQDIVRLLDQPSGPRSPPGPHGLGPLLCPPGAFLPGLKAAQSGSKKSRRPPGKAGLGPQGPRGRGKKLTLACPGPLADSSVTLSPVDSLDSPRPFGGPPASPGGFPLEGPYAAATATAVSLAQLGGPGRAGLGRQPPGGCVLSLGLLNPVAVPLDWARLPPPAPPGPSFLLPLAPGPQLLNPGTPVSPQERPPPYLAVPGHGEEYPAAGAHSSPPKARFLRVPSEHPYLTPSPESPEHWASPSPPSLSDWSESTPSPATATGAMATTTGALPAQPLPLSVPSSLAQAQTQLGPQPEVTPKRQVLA
Chain of Neurogenic locus notch homolog protein 2 (Homo sapiens) (Q04721 whole entry, looked up, canonical isoform): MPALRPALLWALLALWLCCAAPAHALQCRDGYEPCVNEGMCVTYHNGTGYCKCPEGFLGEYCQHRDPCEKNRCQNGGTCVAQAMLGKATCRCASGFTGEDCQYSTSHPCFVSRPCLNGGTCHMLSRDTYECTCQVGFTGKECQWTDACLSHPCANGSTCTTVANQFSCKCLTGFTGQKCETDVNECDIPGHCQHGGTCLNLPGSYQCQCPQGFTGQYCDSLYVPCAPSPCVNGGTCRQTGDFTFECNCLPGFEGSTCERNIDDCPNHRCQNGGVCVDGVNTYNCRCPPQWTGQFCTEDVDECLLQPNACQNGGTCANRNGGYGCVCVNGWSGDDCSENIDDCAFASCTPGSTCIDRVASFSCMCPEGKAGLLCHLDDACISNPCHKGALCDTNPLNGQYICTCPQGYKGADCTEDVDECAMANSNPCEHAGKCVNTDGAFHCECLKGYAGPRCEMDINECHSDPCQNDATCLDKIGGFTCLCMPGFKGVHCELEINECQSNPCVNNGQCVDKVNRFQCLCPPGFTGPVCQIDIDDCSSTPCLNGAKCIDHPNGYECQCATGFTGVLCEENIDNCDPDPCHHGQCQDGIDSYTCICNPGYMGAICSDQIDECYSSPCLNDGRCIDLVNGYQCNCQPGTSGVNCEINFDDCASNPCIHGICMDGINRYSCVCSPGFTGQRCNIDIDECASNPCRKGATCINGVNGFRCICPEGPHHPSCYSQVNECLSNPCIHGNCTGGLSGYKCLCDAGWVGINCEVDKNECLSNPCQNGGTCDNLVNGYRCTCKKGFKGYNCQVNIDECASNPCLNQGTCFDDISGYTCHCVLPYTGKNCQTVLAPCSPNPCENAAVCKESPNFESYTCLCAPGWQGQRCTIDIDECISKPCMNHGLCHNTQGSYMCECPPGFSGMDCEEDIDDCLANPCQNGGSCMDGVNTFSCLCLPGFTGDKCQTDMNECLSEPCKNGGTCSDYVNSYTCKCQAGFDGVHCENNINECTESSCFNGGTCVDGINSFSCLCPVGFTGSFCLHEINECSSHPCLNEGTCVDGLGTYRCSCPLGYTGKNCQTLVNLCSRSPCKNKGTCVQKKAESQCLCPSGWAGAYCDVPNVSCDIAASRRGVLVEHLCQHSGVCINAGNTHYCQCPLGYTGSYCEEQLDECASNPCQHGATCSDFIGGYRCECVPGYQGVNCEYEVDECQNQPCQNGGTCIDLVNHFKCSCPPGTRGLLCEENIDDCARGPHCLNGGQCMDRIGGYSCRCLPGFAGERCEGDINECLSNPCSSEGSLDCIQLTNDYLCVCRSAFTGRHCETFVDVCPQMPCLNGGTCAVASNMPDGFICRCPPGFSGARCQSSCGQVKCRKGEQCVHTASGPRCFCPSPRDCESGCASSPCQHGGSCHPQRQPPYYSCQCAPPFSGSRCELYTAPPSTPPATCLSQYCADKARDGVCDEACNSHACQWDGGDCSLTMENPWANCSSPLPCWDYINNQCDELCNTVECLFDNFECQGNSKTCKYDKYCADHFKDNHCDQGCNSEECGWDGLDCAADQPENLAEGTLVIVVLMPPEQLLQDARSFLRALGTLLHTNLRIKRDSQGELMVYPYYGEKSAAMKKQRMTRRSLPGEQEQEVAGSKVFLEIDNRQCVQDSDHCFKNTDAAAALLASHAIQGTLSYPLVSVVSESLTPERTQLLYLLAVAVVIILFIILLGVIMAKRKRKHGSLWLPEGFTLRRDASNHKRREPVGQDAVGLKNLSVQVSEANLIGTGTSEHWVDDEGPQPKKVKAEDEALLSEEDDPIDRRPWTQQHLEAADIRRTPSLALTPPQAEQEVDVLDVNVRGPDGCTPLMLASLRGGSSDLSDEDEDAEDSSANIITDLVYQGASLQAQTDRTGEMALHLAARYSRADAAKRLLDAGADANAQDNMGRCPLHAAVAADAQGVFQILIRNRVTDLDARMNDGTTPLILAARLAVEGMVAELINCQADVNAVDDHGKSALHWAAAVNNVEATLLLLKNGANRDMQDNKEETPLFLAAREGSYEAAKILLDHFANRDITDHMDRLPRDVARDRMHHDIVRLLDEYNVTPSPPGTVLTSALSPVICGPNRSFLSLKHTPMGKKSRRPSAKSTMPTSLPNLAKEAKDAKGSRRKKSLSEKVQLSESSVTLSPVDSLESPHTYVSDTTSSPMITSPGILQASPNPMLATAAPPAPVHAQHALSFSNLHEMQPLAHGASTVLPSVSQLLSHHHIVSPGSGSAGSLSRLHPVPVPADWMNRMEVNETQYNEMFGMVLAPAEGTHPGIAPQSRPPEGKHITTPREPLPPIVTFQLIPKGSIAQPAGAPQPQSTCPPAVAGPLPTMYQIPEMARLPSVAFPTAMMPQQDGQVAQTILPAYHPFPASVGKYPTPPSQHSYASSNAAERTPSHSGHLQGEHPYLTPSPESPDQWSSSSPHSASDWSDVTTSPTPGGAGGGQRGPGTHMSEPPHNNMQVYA

As to `COC(=O)C1=C(C)N(Cc2ccccc2)C2=C(C(=O)c3ccccc3)[C@H](c3ccccc3)[C@@](O)(C(=O)OC)C(=O)N2[C@@H]1c1ccccc1`, the composite z-score in experiment [1] is -0.195 and -0.325; in experiment [2], -0.16 and 0.0962; in [3] it was -0.0759 and -0.0691; in experiment [4], 0.429 and 0.387; in experiment [5] it was 0.98 and 0.272; in [6], 0.296 and -0.085. Also, the composite z-score in [7] is 0.672 and 0.253; in experiment [9], 0.128 and 0.0478; in experiment [10], -0.236 and 0.625; in experiment [11] it was 0.518 and 0.722; in experiment [15], 0.886 and 0.23; in experiment [17], 0.0039 and -0.115. For the same compound, the composite z-score is 0.495 and 0.653 in experiment [18]; 0.858 and 0.808 in [19]; 0.127 and -0.123 in [20]. For the same compound, the z-score in experiment [8] was -0.363 (inactive) and 0.429 (inactive); in [12], 0.504 (inactive) and 0.653 (inactive); in experiment [13], -0.413 (inactive) and -0.0902 (inactive); in experiment [14], 34.6 (active) and 0.863 (inactive); in experiment [16] it was 0.591 (inactive) and 0.311 (inactive).
`CC(C)=NOCc1ccc(-c2cn([C@@H]3COC[C@H]3O)nn2)cc1`: the composite z-score in experiment [1] was -0.401; in [2], 0.032; in experiment [3], -0.0268; in [4], 0.543; in experiment [5], 0.31; in experiment [6], -0.766. Besides, the composite z-score in [7] was 0.718; in experiment [9], 0.169; in [10] it was 0.0722; in experiment [11], -0.253; in experiment [15] it was 0.226; in [17] it was 0.0434. In addition, the results for the composite z-score in experiment [18], in experiment [19] and in experiment [20] were 0.485, -0.328 and -0.0025, respectively. For the same compound, the z-score was 0.0937 (inactive) in experiment [8]; 0.279 (inactive) in experiment [12]; 0.132 (inactive) in [13]; -0.738 (inactive) in experiment [14]; 0.484 (inactive) in [16].
Regarding `C[N+](C)(C)CCCCNC(=O)[C@H]1C[C@H]2C(=O)N[C@@H](CCCC[N+](C)(C)C)C(=O)N2[C@H]1c1cccc(OCCO)c1`, the composite z-score is -0.0665 and -0.363 in experiment [1]; -0.422 and 1.12 in experiment [2]; -0.0744 and -0.149 in [3]; 1.24 and 0.967 in experiment [4]; -0.0613 and 0.622 in experiment [5]; 1.24 and 0.211 in experiment [6]. Further, the composite z-score was 0.973 and 1.38 in experiment [7]; 0.613 and 0.743 in [9]; 0.142 and -0.41 in [10]; 1.04 and 1.57 in [11]; 2.58 and 1.78 in experiment [15]; -0.121 and -0.0153 in experiment [17]. Further, the composite z-score was 1.89 and 1.75 in experiment [18]; 0.914 and 1.1 in [19]; 0.0614 and 0.22 in experiment [20]. The z-score in experiment [8] was -0.194 (inactive) and -0.269 (inactive); in experiment [12], -0.604 (inactive) and -0.504 (inactive); in experiment [13], -0.0107 (inactive) and -0.805 (inactive); in experiment [14], -1.88 (inactive) and -1.81 (inactive); in experiment [16], -0.351 (inactive) and -0.201 (inactive).
As to `C=CCN(CCCC)C(=O)C(c1cccs1)N(CCOCCO)C(=O)/C=C\C(=O)O` (stereo not given), the composite z-score in experiment [1] was 0.673 and -0.0069; in experiment [2], 0.878 and 0.902; in experiment [3] it was -0.208 and -0.23; in [4], -1.36 and 0.428; in experiment [5] it was -1.8 and -0.746; in experiment [6], 1.34 and 0.823. The composite z-score in experiment [7] is 0.903 and 0.941; in experiment [9], -0.496 and -0.114; in [10], -0.134 and -0.236; in experiment [11], -1.08 and 0.596; in [15] it was 0.657 and 2.51; in [17] it was -0.145 and -0.139. The composite z-score in experiment [18] was -1.73 and -0.798; in experiment [19], -0.852 and -0.503; in experiment [20], -0.236 and -0.148. In addition, the z-score in experiment [8] was -1.65 (inactive) and -0.784 (inactive); in experiment [12], -1.98 (inactive) and -1.34 (inactive); in [13] it was -0.745 (inactive) and -0.342 (inactive); in [14], -0.604 (inactive) and -0.397 (inactive); in experiment [16], 1.02 (inactive) and 1.45 (inactive).
